Compounds with a hit are over-represented: about 10% of the library has one in this group of screens.
Gal4-VP16 FLuc: inhibits Gal4-VP16 luciferase reporter, ROR gamma counter-screen; Drosophila S2 Gal4-VP16 UAS-luciferase, luminescence, 20 h; Potency, µM (highest dose often 53.6 µM), without a hit: top-dose activity, negative = inhibition, usual class: inhibitors; 310,000 compounds, 3.5% hits;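 note: Gal4-VP16 expression switched on by copper sulfate through the metallothionein promoter; % is set by controls: 0 for no effect and ±100 for the full control effect; nearly all actives have a fitted effect of over 50% in size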
ELG1 DNA repair: inhibitors of ELG1-dependent DNA repair in HEK293T cells; HEK293T ELG1-luciferase reporter, luminescence, 16 h; DNA damage induced by 5-fluorouridine; Potency, µM (titrated, usually from 46.1 µM), inactives show at the top dose activity change, negative = inhibition, usual class: inhibitors; 330,000 compounds, 2.3% hits; note: % is set by controls: 0 for no effect and ±100 for the full control effect; nearly all actives have a fitted effect of over 55% in size
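Luminescence from the luciferase reporter, measured 30 min after ONE-Glo reagent at room temperature, was the read-out. Beforehand, 2,000 cells per well were exposed for 16 hr at 37 °C to 5-fluorouridine together with compound or vehicle.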
RORgamma inh: inhibitors of mouse ROR gamma transcriptional activity. P51450. Drosophila S2 Gal4-RORgamma UAS-luciferase reporter, 20 h. Potency, µM (top dose mostly 53.6 µM), inactives show at the top dose activity change, negative = inhibition, most hits filed as inhibitors. 310,000 compounds, 5.4% hits. AID 2551; note: % is set by controls: 0 for no effect and ±100 for the full control effect; nearly all actives have a fitted effect of over 60% in size
Target sequence (P51450 whole entry, looked up, the tested form may be a part): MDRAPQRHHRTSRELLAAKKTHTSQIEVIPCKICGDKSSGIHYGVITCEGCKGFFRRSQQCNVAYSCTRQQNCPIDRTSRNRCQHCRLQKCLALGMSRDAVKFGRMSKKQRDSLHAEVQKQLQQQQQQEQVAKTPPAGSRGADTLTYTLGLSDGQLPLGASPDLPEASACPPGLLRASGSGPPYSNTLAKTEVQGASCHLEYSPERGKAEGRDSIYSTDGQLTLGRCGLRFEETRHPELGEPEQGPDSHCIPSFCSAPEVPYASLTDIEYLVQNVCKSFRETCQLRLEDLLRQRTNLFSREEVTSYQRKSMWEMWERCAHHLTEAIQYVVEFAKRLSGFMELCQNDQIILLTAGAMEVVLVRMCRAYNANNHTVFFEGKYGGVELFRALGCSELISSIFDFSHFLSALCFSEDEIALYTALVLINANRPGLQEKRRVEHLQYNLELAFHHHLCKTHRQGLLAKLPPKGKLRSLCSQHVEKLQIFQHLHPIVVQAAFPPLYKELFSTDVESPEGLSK
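ROR gamma transcriptional activity was tracked as Gal4-UAS luciferase output in stably transfected Drosophila Schneider cells, with compound added 1 hr before 700 uM copper sulfate induction and a 20 hr ambient-temperature incubation.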
SW480 rereplic: induces DNA re-replication in SW480 colon adenocarcinoma cells; Potency, µM (doses to about 46.1 µM), inactives show top-dose re-replication activation, hits mostly activators; SW480 DNA re-replication, Hoechst DNA content imaging, 48 h; 340,000 compounds, 1.8% hits; note: % of control where 0% means no effect; nearly all actives have a fitted effect of over 55% in size
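Cells (250 per well) received 23 nL compound or DMSO by pin tool and were kept 48 hr at 37 C, 5% CO2. Nuclei were then stained with Hoechst for 40 min and scanned for DNA content.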
MCF10A rerep: inducers of DNA re-replication in MCF 10A breast cells; MCF 10A DNA re-replication, Hoechst nuclear intensity, 48 h; Potency, µM (top dose mostly 46.1 µM), for the others: at the highest dose activity, positive = re-replication, most hits filed as activators; 350,000 compounds, 2.9% hits; note: % of control where 0% means no effect; nearly all actives have a fitted effect of over 50% in size
Active calls of the source: *; ? = inconclusive; . = not tested or not shown; [ ] = another dose, or the depositor's remark. Calls come from the whole dose curve; as a rule, active = well fitted curve in the direction sought with a large enough effect; inconclusive = small, poorly fitted or top-dose-only effect, or another doubt; inactive = no such curve, though single readings can be large; an effect the other way counts as inactive or inconclusive. Potency is the fitted concentration of half-maximal effect.

SMILES | Gal4-VP16 FLuc | ELG1 DNA repair | RORgamma inh | SW480 rereplic | MCF10A rerep
CCOc1cc(N2CCOCC2)c(OCC)cc1NC(=O)c1ccc(OC)cc1 | -14.6% | ? | 30.3% | -4.4% | ?
CC(NCC(O)COc1ccc2ccccc2c1)c1ccccc1 (configuration not stated) | -1.9% | -20.5% | -26.8% | 23.1µM* | ?
CCOC(=O)[C@@H]1[C@H]2COc3cc(OC)ccc3[C@@H]2N2C(=O)N(c3ccc(C)cc3)C(=O)[C@@]12C | 0.6% | -10.3% | 5.01µM* | ? | -24.8%
O=C(N/N=C/c1ccc([N+](=O)[O-])cc1)c1ccc(NS(=O)(=O)c2cccs2)cc1 | . | -10.9% | . | -9.4% | -2.1%
Cc1ccc(OCC(=O)OC(C)CN2CCCCC2)cc1 (configuration not stated) | -8.5% | -2.9% | -2.1% | -100.1% | 1.03µM*
Cc1ccc(C)c(SCc2noc(C(=O)NCC3CCCO3)c2C(=O)O)c1 (configuration not stated) | -6.6% | -6.7% | 0.8% | ? | -2.9%
CCOC(=S)NC(=O)c1sc2ccccc2c1Cl | 5.62µM* | 4.6% | 1.26µM* | 10.1% | -7.2%
Cc1nn(C)c(C(=O)NNC(=S)NCC(C)C)c1Cl | -19.1% | 13.7% | 3.16µM* | ? | 7.7%
Nc1[nH]c(=O)[nH]c(=O)c1N=Nc1ccccc1Cl | -2.8% | 15.8% | -35.0% | -9.3% | 23.1µM*
CCOc1ccc(NC(=O)C2CCN(S(C)(=O)=O)CC2)cc1 | 2.0% | 8.0% | 13.5%[1.91 µM] | ? | 0.92µM*
COc1ccc(Nc2c3c(nc4c(-c5ccccc5)c(C)nn24)CCC3)cc1 | 3.55µM* | 14.6µM* | 3.16µM* | -5.5% | 12.1%
C/C(=N\NC(=O)C1COc2ccccc2O1)c1ccc(C)o1 (configuration not stated) | 7.3% | 11.3% | -9.4% | -0.4% | 3.3%
COc1cc2c(cc1OC)C(C)N(C(=O)Nc1cc(C)cc(C)c1)CC2 (configuration not stated) | -21.3% | ? | -16.2% | ? | 3.66µM*
Cc1ccc(SCC(=O)N2c3ccccc3Sc3ccccc32)cc1 | -15.2% | -3.3% | 27.8% | 3.3% | 7.31µM*
CN1CCCC1CCOC(C)(c1ccccc1)c1ccc(Cl)cc1 (configuration not stated) | . | . | . | 7.08µM* | 13.5%
CCN1C(=O)[C@H]2[C@@H](c3ccc(-c4cccc(Cl)c4)c(OC)c3)N[C@@](CC(C)C)(C(=O)OC)[C@H]2C1=O | . | -13.1% | . | ? | 5.8µM*
COc1cc(C(=O)OCC(=O)NC(=O)NC2CCCCC2)cc(Cl)c1OC | . | 2.4% | . | -4.9% | -2.2%
Oc1ccc(-c2n[nH]c(=S)n2Cc2ccccc2)cc1 | . | 2.7% | -7.7%[0.365 µM] | 0.8% | -0.2%
Cc1cc(C)c2c3c(sc2n1)C(=O)N(c1ccccc1C)CC(=O)N3 | -1.7% | ? | 7.5% | -45.9% | 23.9%
CCN=c1scc(-c2ccco2)n1/N=C/c1ccc(OC)c(O)c1 | 30.0% | . | -31.8% | 1.1% | ?
O=C(Nc1ccc(NS(=O)(=O)c2ccccc2)cc1)c1cccnc1 | 3.5% | ? | 8.9% | -28.5% | -8.4%
Cc1ccc(-c2nn(-c3ccccc3)cc2CC(=S)N2CCOCC2)cc1 | ? | ? | 17.8µM* | 3.9% | -1.1%
COc1ccc(OC)c(NC(=O)Nc2cc(C(=O)O)ccc2C)c1 | -22.4% | 11.0% | -3.7% | -14.7% | -3.2%
C=CCNC(=S)Nc1ccccc1 | ? | 9.6% | -125.7% | -5.9% | -0.6%
Cc1nc(Nc2cnc(/C=C/c3cc(C(=O)Nc4cccc(C(F)(F)F)c4)ccc3C)cn2)cc(N2CCNCC2)n1 | ? | ? | ? | 16.4µM* | 14.6µM*
SMILES | Gal4-VP16 FLuc | ELG1 DNA repair | RORgamma inh | SW480 rereplic | MCF10A rerep
Cc1c(Cl)cccc1NC(=S)NCC(C)C | ? | -2.4% | 6.31µM* | -1.6% | -42.5%
CCCOc1ccc(N2C(=O)CC(N(Cc3ccccc3)N=O)C2=O)cc1 (configuration not stated) | ? | 12.4% | 18.2% | -13.3% | -3.6%
COc1ccc(CN(C(=O)c2oc3cc(C)ccc3c2C)C2CCS(=O)(=O)C2)cc1OC (configuration not stated) | 11.6% | 13µM* | 9.0% | -5.4% | 3.1%
CC1CCC(C(C)C)C(OCC(O)CNC(C)c2ccccc2)C1 (configuration not stated) | ? | -16.6% | ? | 8.0% | 16.4µM*
S=c1nc(C2CC2)n(-c2ccccc2)[nH]1 | ? | 4.7% | 7.94µM* | -5.6% | -0.1%
Cc1occc1C(=O)N/N=C/c1ccc(Br)s1 | 10µM* | ? | 6.31µM* | -67.9% | -44.4%
Cc1ccsc1C1C=C(c2cccc(Br)c2)Nc2ncnn21 (configuration not stated) | ? | -10.0% | 7.94µM* | -1.0% | 1.9%
COc1ccc(/C=C/C(=O)c2nc3ccccc3n2CC(=O)c2ccc(OC)cc2)cc1 | -8.0% | -9.0% | 10µM* | 16.0% | 1.8%
CC(=O)c1csc(COc2ccc(Cl)cc2)n1 | 14.2% | ? | ? | -13.1% | -4.4%
CN1C(=O)/C(=C/c2coc3ccc(O)cc3c2=O)SC1=S | 16.0% | 26.4% | -22.1% | 2.1% | 3.1%
CC(C)Cn1nc(NC(=O)c2cccs2)c2cc3ccccc3nc21 | -20.1% | 20.6µM* | 9.6% | 16.4µM* | ?
CCN(CC)S(=O)(=O)c1ccc(/C=C/C(=O)Nc2cccc(F)c2)cc1 | -0.8% | 13µM* | 20.3%[10 µM] | -3.8% | 2.5%
COc1ccc(Cc2nnc(SCC(=O)c3ccc(OC)cc3)o2)cc1 | 11.2% | ? | 1.6% | -20.3% | 6.51µM*
CCOC(=O)C1=C(C)Nc2nc(=S)[nH]n2C1c1ccc(Cl)cc1 (configuration not stated) | -13.5% | ? | 10µM* | -8.2% | 1.7%
CCOC(=O)C1CCN(C(=O)CN(c2ccc(Oc3ccccc3)cc2)S(C)(=O)=O)CC1 | -19.2% | -14.6% | 20.5% | -1.2% | 27.6%
c1ccc(-c2nc(Sc3ncnc4c3cnn4-c3ccccc3)n[nH]2)cc1 | ? | 3.8% | ? | . | .

Bioassay records from PubChem.
